Measured values reported in article PMC7862700, “An all-to-all approach to the identification of sequence-specific readers for epigenetic DNA modifications on cytosine”.

What was measured:
Test in all cases: DAPPL (digital affinity profiling via proximity ligation, sequencing); 10 mM Tris-HCl pH 7.5, 50 mM NaCl, 1 mM DTT, 4% glycerol, room temperature, 30 min; GST-TFs on glutathione beads, 16-mer random dsDNA library, 0.1% formaldehyde crosslink after washing; high values mean tight binding
Conditions in all cases: protein: recombinant; tags: N-terminal GST; dsDNA, one strand shown
[1] = biological target: T1, ELK4 (Homo sapiens, UniProt P28324-2 1-405)
T1 sequence: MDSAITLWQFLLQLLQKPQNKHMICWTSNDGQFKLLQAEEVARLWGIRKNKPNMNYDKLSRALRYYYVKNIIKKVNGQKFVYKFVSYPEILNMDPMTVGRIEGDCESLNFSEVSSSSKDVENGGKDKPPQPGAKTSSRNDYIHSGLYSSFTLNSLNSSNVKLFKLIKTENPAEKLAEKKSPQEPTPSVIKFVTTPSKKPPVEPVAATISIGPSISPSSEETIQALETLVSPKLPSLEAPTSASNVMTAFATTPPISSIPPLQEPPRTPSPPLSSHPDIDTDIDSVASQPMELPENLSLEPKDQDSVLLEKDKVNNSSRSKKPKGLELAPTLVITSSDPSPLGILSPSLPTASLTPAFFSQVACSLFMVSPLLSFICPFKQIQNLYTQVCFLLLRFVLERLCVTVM
In short: (§1)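 GST fusions of human transcription factors were expressed in yeast and captured with glutathione beads. Once given DNA barcodes and pooled alongside a tag-only sample, they were incubated for 30 min at room temperature with 200 nmole of a random double-stranded 16-mer DNA library in Tris/NaCl/DTT/glycerol buffer, then washed, crosslinked (0.1% formaldehyde), proximity-ligated, PCR-amplified and sequenced on an Illumina NextSeq500. The binding signal of each hexamer is its read frequency for a factor divided by its frequency for the tag-only sample.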

[2] = biological target: T2, ELF3 (Homo sapiens, UniProt P78545 1-371)
T2 sequence: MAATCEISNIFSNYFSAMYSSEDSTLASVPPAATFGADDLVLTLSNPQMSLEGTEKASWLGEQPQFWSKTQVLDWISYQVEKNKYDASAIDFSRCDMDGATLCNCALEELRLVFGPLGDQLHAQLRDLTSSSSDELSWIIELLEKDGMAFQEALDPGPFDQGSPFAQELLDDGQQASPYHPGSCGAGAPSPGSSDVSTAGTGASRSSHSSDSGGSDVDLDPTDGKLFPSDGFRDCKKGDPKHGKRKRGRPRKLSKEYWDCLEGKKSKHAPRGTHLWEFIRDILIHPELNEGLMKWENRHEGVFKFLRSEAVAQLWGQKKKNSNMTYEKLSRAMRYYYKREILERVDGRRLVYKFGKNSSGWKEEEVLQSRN
In short: as §1

[3] = biological target: ETV1 (Homo sapiens, UniProt P50549 1-477)
In short: as §1

[4] = biological target: T3, ERF (Homo sapiens, UniProt P50548 1-548)
T3 sequence: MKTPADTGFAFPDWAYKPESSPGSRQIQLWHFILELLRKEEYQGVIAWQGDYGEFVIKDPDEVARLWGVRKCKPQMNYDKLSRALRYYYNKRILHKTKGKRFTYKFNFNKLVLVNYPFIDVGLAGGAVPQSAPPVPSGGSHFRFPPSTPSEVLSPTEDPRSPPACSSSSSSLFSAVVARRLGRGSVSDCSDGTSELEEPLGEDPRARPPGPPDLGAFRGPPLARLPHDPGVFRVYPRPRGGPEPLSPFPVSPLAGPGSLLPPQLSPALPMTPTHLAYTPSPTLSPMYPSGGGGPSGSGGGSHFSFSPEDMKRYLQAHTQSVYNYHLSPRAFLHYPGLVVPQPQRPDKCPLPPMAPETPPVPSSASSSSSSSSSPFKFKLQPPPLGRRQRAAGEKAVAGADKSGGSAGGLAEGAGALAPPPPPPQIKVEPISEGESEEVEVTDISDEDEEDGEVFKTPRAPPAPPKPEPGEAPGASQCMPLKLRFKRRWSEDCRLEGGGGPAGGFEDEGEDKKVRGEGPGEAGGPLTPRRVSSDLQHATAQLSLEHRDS
In short: as §1

[5] = biological target: T4, ETV3L (Homo sapiens, UniProt Q6ZN32 1-361)
T4 sequence: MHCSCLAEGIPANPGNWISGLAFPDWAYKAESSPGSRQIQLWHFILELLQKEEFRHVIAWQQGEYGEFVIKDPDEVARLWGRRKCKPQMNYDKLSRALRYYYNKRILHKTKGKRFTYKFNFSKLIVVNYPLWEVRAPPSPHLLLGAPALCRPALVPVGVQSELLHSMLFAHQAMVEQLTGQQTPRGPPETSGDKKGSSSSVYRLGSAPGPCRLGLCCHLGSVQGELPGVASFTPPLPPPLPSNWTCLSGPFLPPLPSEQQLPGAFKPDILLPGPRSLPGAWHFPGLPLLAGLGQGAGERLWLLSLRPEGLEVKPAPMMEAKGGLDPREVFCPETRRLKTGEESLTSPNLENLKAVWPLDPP
In short: as §1

[6] = biological target: T5, ETS2 (Homo sapiens, UniProt P15036 1-469)
T5 sequence: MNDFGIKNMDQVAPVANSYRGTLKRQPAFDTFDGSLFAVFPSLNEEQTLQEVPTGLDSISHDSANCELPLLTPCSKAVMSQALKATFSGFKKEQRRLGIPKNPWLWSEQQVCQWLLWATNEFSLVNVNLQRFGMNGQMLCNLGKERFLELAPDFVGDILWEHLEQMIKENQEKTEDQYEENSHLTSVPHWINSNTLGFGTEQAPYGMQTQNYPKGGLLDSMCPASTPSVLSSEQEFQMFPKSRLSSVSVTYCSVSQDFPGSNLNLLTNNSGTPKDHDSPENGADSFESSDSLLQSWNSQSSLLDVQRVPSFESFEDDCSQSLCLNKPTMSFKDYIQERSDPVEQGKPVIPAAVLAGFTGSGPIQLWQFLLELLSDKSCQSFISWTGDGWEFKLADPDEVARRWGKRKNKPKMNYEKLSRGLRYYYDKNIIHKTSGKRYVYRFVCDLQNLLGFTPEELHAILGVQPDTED
In short: as §1

[7] = biological target: T6, SPDEF (Homo sapiens, UniProt O95238 1-335)
T6 sequence: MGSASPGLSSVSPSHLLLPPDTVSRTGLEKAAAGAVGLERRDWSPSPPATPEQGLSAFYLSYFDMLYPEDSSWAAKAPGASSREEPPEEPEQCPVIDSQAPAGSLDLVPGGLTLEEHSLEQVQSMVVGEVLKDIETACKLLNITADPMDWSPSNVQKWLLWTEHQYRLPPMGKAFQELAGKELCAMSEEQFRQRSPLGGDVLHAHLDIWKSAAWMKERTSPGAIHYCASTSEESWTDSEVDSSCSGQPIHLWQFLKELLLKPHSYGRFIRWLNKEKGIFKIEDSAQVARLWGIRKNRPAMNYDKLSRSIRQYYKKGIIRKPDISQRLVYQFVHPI
In short: as §1

[8] = biological target: T7, ETV7 (Homo sapiens, UniProt Q9Y603 1-341)
T7 sequence: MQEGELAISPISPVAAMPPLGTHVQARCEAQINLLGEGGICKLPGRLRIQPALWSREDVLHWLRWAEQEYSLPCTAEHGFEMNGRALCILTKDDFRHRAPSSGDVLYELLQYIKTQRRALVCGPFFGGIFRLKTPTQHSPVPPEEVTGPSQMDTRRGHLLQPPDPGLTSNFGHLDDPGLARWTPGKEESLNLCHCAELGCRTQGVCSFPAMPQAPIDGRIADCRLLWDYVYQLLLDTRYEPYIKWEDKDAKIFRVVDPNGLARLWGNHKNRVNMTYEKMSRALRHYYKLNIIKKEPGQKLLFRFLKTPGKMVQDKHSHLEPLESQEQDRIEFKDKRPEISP
In short: as §1

[9] = biological target: T8, ETV3 (Homo sapiens, UniProt P41162-2 1-143)
T8 sequence: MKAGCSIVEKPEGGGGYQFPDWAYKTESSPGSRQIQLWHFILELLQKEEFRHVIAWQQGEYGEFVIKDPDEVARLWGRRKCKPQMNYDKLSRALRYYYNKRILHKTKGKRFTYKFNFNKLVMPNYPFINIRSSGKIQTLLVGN
In short: as §1

[10] = biological target: ETV6 (Homo sapiens, UniProt P41212 1-452)
In short: as §1

ETV6, sequence (P41212 whole entry): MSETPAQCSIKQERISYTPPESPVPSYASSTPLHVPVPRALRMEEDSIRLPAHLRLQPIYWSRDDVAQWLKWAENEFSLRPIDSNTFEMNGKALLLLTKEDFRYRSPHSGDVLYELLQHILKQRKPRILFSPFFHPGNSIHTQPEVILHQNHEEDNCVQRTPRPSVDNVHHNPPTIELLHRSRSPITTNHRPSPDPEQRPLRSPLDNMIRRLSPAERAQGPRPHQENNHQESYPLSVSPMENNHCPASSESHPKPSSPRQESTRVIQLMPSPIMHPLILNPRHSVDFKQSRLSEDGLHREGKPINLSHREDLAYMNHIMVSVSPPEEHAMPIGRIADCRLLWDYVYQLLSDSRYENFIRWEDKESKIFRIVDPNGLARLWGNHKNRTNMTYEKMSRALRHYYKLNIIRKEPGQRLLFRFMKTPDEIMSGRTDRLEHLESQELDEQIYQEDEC
ETV1, sequence (P50549 whole entry): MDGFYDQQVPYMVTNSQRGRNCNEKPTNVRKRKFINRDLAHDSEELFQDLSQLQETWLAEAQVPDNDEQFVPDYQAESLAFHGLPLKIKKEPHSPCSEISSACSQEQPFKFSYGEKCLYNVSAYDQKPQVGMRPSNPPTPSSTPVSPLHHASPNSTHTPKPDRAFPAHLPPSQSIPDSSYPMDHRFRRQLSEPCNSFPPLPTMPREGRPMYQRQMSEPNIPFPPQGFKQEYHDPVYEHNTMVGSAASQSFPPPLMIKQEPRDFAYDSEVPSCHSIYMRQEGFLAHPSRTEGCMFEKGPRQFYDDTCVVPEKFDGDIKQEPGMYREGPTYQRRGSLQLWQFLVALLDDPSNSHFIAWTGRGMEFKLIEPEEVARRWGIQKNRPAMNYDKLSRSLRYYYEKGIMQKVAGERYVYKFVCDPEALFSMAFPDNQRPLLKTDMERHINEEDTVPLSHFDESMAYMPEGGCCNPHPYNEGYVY

Sequence: ATAATG
- binding signal [1]: 1.16 fold enrichment (6-mer frequency, TF over GST control)
- binding signal [2]: 1.03 fold enrichment (6-mer frequency, TF over GST control)
- binding signal [3]: 1.16 fold enrichment (6-mer frequency, TF over GST control)
- binding signal [4]: 1.09 fold enrichment (6-mer frequency, TF over GST control)
- binding signal [5]: 1.2 fold enrichment (6-mer frequency, TF over GST control)
- binding signal [6]: 1.14 fold enrichment (6-mer frequency, TF over GST control)
- binding signal [7]: 1.06 fold enrichment (6-mer frequency, TF over GST control)
- binding signal [8]: 1.01 fold enrichment (6-mer frequency, TF over GST control)
- binding signal [9]: 1.09 fold enrichment (6-mer frequency, TF over GST control)
- binding signal [10]: 1.09 fold enrichment (6-mer frequency, TF over GST control)
